# Measured values reported in PubChem BioAssay (NCI).
# Compounds without any hit were thinned out: in the full panel of roughly 83,000, 20% have a hit.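 Percent growth is the endpoint: 0 to 100 indicates growth inhibition (40 means 60% inhibition), 0 means no net growth, and negative values indicate cell death.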 Unmarked numbers belong to inactive results. Activity calls are given as the source filed them.
# System: M14 melanoma
# Assay: NCI-60 one-dose screen, 48 h (100 = growth as untreated, 0 = no growth, -100 = all killed)
# Details: 10 µM unless noted
# Procedure: Growth inhibition of the M14 human tumor cell line is measured as a screen for anti-cancer activity. Cells are grown in 96 well plates and exposed to the test compound for 48 hours. Compounds are tested at a single concentration, which is 10^-5 M for most compounds. The reported endpoint is percent growth (GI% or GIPRCNT), where numbers from 0 - 100% represent growth inhibition, and numbers from -100% - 0 represent cell death. For example, a value of 40 represents 60% growth inhibition. A value of 0 means no net growth occurred over the course of the experiment. A value of -40 indicates 40% of cells at the beginning of the experiment died by the end of the experiment. A value of -100 means all cells are dead at the end of the experiment.
# NCI-60 Human Tumor Cell Lines Screen was performed using the standard one-dose NCI protocol, which is described in more detail at https://dtp.cancer.gov/discovery_development/nci-60/default.htm.
# Compounds with GIPRCNT values below 10 were considered active. Activity score was based on GIPRCNT using the following formula: […]
# Score is 0 for GIPRCNT values of 100 or above, 50 for GIPRCNT values of 0, and 100 for GIPRCNT values of -100.
row,Structure (SMILES),growth
1,CCOC(=O)c1cnc(SCc2ccc(Cl)c(Cl)c2)nc1N1CC1,41.8%
2,O=CN1N=C(c2ccccc2)CC1c1sc(N(CCCl)CCCl)nc1Cl (stereo not given),103%
3,CC1(C)N=C(N)N=C(N)N1c1ccc(CCC(=O)Nc2cccc(S(=O)(=O)F)c2)cc1,69.8%
4,c1ccc([As]=[As]c2ccccc2)cc1 (stereo not given),-30.2% (active)
5,Nc1c(Br)cc([N+](=O)[O-])cc1[N+](=O)[O-],113%
6,CC(C)(C)N(Cc1ccccc1)N=O,103%
7,CCCCCCCCCCOc1ccc(C(=O)Oc2ccc(CSP3(=O)OCC4OC(n5ccc(=O)[nH]c5=O)C(F)C4OP(=O)(O)OCC4OC(n5cnc6c(N)ncnc65)C(F)C4O3)cc2)cc1 (stereo not given),90.7%
8,Nc1c(Br)cc2c3c(cccc13)-c1ccccc1-2,58.5%
9,O=C(CCl)NCNC(=O)CCl,91.5%
10,O=C(/C=C/c1ccccc1)N[C@@H](CO)Cc1cnc[nH]1,105%
11,O=C(O)c1cccc(CCl)c1,95.8%
12,CC(C)(C)[Si](C)(C)OC1[C@@H](O[Si](C)(C)C(C)(C)C)[C@@H](CNC(=O)NC(=O)CF)O[C@H]1n1cnc2c(NC(=O)Nc3ccccc3)ncnc21 (stereo not given in full),73.2%
13,CC(=O)Nc1ccc(C=C2C(=O)NC(=O)NC2=O)cc1,106%
14,Cc1ccc(C(=O)C2CN(C)CCC2(O)c2ccc(C)cc2)cc1 (stereo not given),113%
15,CC1(C)N=C(N)N=C(N)N1c1ccc(OCCCCOc2ccc(S(=O)(=O)F)cc2)c(Cl)c1,19%
16,O=C(CC1(O)C(=O)Nc2ccc(F)cc21)c1ccc(C(=O)NCC2CCC3(CC2)OOC2(CCCCC2)OO3)cc1 (stereo not given),83.9%
17,CNC(=O)Oc1cccc(OC)c1,107%
18,C=CCN1C(=O)C(CC)(CCC(C)C)C(=O)NC1=S (stereo not given),107%
19,C=CCc1ccc(OC(=O)Cc2ccccc2)c(OC)c1,106%
20,C[C@@H]1CC[C@@H]2[C@@H]1[C@H](OC(=O)/C=C/C1CCCCC1)[C@]1(C3CCCCC3)C[C@@H](OC(=O)CO)[C@@]2(C)O1,65.2%

row,Structure (SMILES),growth
1,O=C(C(=O)N1CCCC1)c1cn(CCCCCn2cc(C(=O)C(=O)N3CCCC3)c3ccccc32)c2ccccc12,95.9%
2,Cc1cccc(N(C)c2cccc3c2C(=O)[Se]C3)c1C,26.7%
3,O=C(O)c1[nH]c(=O)[nH]c(=O)c1F,86.6%
4,CNC(=O)Oc1ccccc1,99.3%
5,CC1(C)N=C(N)N=C(N)N1c1ccc(CCCCc2ccc(S(=O)(=O)F)cc2)cc1,27.6%
6,Nc1nc(N)c(-c2ccc(Cl)c(Cl)c2)c(/C=C/c2ccc(S(=O)(=O)F)cc2)n1,89.4%
7,CC1(C)N=C(N)N=C(N)N1c1cccc(C(=O)Nc2cccc(S(=O)(=O)F)c2)c1,102%
8,NS(=O)(=O)c1nc[nH]c1[N+](=O)[O-],102%
9,CN1C(=O)NC(=O)C(N=Nc2ccc(Cl)cc2)C1=O (stereo not given),81.5%
10,N#[N+]c1nc2nc(N)[nH]c(=O)c2[nH]1,100%
11,O=C(Nc1ccc(S(=O)(=O)F)cc1)Oc1ccccc1,110%
12,CC(=O)Nc1ccc(Cc2ccc(NC(C)=O)cc2)cc1,99.9%
13,NC(=O)C(Br)CBr (stereo not given),-88.3% (active)
14,C/C(=N/OC(=O)N(C)C)c1cc(Cl)ccc1Cl,109%
15,CC12CC[C@H](O)C=C1/C(=N/O)CC1C2CCC2(C)C1CC[C@@H]2O (stereo not given in full),95.7%
16,Cc1cccc(N=C2c3cc([N+](=O)[O-])ccc3-c3c2cc([N+](=O)[O-])cc3[N+](=O)[O-])c1,69.4%
17,CC(=O)O[C@@H]1C2=C(C)C3(CC3)[C@@](C)(O)C(=O)C2=C[C@@]1(C)CO,-48.6% (active)
18,COc1ccc(/C=C\c2cc(OC)c(OC)c(OC)c2)cc1N/C=C\C(=O)c1c[nH]c2ccccc12,11.3%
19,CCC[CH2][Sn]([CH2]CCC)([CH2]CCC)[O]C(=O)CC,-91.4% (active)
20,CO[C@@H]([CH2][Hg][S]C#N)[C@@H]([CH2][Hg][S]C#N)OC,81.3%
